In the library only some 10% were active in any assay of this set; here they are far more common.
GLS inhibitor = blocks human kidney-isoform glutaminase activity. O94925. GLS enzymatic activity, qHTS titration. Potency, µM (titrated, usually from 45.5 µM), for inactives: at the highest dose activity change, negative = inhibition, most hits filed as inhibitors. hit rate 0.21% among 410,000; note: % is set by controls: 0 for no effect and ±100 for the full control effect
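Glutamate formation by hKGA was monitored fluorometrically using coupled glutamate oxidase, HRP and Amplex Red. Substrate was added as 1 mM L-glutamine solution; incubation was 30 min at RT after an initial read.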
HP1b binding inh = inhibitors of HP1-beta chromodomain binding to methylated histone tails | P83916 | AlphaScreen HP1-beta / biotin-H3K9me3 peptide binding | Potency, µM (highest dose often 114 µM), inactives show at the highest dose activity change, negative = inhibition, usual class: inhibitors | hit rate 0.56% among 390,000 | AID 540317; note: nearly all actives have a fitted effect of over 70% in size
Target sequence (P83916 whole entry, looked up): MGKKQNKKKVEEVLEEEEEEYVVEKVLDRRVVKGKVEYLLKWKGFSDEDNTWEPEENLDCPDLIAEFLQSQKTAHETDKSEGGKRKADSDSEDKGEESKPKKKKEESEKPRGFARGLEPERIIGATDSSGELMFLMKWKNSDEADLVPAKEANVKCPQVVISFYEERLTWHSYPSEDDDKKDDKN
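AlphaScreen: HP1-beta (50 nM) preformed 30 min with biotin-H3(1-18)K9me3 peptide (50 nM) in PBS pH 7.4, 0.01% Tween-20. Compound added for 30 min at RT, then streptavidin donor/nickel chelate acceptor beads (10 ug/mL) for 30 min.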
JMJD2A Tudor inh = blocks the human JMJD2A Tudor domain; hit rate 4.4% among 390,000; Potency, µM (doses to about 114 µM), for inactives: top-dose activity change, negative = inhibition, most hits filed as inhibitors; AID 504339; AlphaScreen JMJD2A-Tudor / H3K4me3 peptide binding; O75164; note: % is set by controls: 0 for no effect and ±100 for the full control effect; nearly all actives have a fitted effect of over 50% in size
BAZ2B inh = inhibitors of human BAZ2B bromodomain; AID 504333; Potency, µM (doses to about 114 µM), for the others: top-dose activity change, negative = inhibition, usual class: inhibitors; AlphaScreen BAZ2B-H3K14Ac peptide displacement; hit rate 4.4% among 360,000; Q9UIF8; note: % is set by controls: 0 for no effect and ±100 for the full control effect; nearly all actives have a fitted effect of over 60% in size
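In this displacement format the biotinylated H3(5-23) peptide acetylated at Lys14 serves as ligand at 50 nM, with BAZ2B at 50 nM in PBS pH 7.4 containing 0.01% Tween-20. Donor and acceptor beads are 10 ug/mL final.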
G9a block = G9a (human) methyltransferase inhibition; G9a H3K9 monomethylation, AlphaScreen, 2 h; Potency, µM (doses to about 102 µM), inactives show at the top dose activity, negative = inhibition, most hits filed as inhibitors; hit rate 8.8% among 350,000; Q96KQ7; note: % is set by controls: 0 for no effect and ±100 for the full control effect; nearly all actives have a fitted effect of over 75% in size
Target sequence (Q96KQ7 913-1193 limits assumed): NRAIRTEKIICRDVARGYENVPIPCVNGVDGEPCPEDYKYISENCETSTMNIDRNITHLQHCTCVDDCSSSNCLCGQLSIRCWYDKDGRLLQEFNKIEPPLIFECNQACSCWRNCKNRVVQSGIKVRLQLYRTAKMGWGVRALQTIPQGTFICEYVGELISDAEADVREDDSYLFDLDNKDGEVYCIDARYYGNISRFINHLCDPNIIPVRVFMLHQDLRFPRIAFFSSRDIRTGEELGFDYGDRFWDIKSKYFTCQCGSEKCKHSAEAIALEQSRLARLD
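AlphaScreen detection with an anti-monomethyl H3K9 antibody quantified product after a 2 h room-temperature reaction containing 500 nM biotinylated H3K9 peptide, 20 µM SAM and 20 nM enzyme, which had been preincubated 15 min with compound.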
* hit, by the source's call; ? = inconclusive; · = no result given; ! = not active in a repeat; [ ] = remark or other dose. Calls come from the whole dose curve; as a rule, active = well fitted curve in the direction sought with a large enough effect; inconclusive = small, poorly fitted or top-dose-only effect, or another doubt; inactive = no such curve, though single readings can be large; an effect the other way counts as inactive or inconclusive. Potency is the fitted concentration of half-maximal effect.

SMILES	GLS inhibitor	HP1b binding inh	JMJD2A Tudor inh	BAZ2B inh	G9a block
Cc1ccc2c(c1)c1ncnc(N3CCOCC3)c1n2C	2%	21%	?	0%	-6%
NC(=O)[C@@H]1CCNc2c(I)cc([N+](=O)[O-])cc2C(=O)N[C@@H](CO)C(=O)N[C@@H](Cc2ccc(O)cc2)C(=O)N1	·	·	·	79µM*	10µM*
O=C(c1cccc(F)c1)N1CCC(c2c[nH]c3ccccc23)(c2c[nH]c3ccccc23)CC1	4%	13%	-22%	0%	1%[59 µM]
CCc1nc2c(OCCOc3ccc(F)cc3)cccn2c1N(C)C(=O)c1ccc(OC)cc1	4%	·	·	·	·
CCOc1ccc(OCCn2c(=S)[nH]c3ccccc32)cc1	-7%	?	?	50µM*	7.1µM*
CC(C)Cc1ccc(-c2cc3nc(NCCOc4ccccc4)ccn3n2)cc1	-7%	·	·	·	·
COC(=O)C1=C(C)N(c2ccccc2)C(=S)NC1c1ccccc1C(F)(F)F (stereo unspecified)	15%	18%	?	?	50µM*
Cc1cc(C)n2ncc(C(=O)Nc3ccc(Cl)c(Cl)c3)c2n1	8%	?	-25%	-11%	40µM*
O=c1c2ccccc2nc2n1-c1ccccc1CCC2	-1%	44%	-10%	-9%	-5%[12.7 µM]
CCc1ccc(S(=O)(=O)/N=C2\C=C(NS(=O)(=O)c3ccccc3)C(=O)c3ccccc32)cc1	-2%	14µM*	22µM*	8.9µM*	13µM*
O=C(COC(=O)c1ccc(Cl)nc1)Nc1ccc(S(=O)(=O)N2CCCC2)cc1	-16%	48%	-10%	9%	45µM*
CCCCCCN(C(=O)CCCCCN1C(=O)NC(c2ccccc2)C(C(=O)OCc2ccccc2)=C1C)C(C(=O)NCCCC)c1ccc(OCC(=O)OC)c(C(=O)OC)c1 (stereo unspecified)	·	·	·	-1%	7%[12.7 µM]
COc1ccc(N2CCN(S(=O)(=O)c3ccc(OC)cc3)CC2)cc1	50%	?	?	?	25µM*
CCOc1ccccc1NS(=O)(=O)c1ccc2c(c1)CC(C)N2C(=O)C1CC1 (stereo unspecified)	-2%	38%	-1%	-14%	3%[59 µM]
Cc1ccnc(NS(=O)(=O)c2ccc(N3C(=O)c4ccccc4C3=O)cc2)n1	2%	41%	-4%	-10%	15%[59 µM]
N#CCc1ccc(NC(=O)/C=C/c2ccc([N+](=O)[O-])o2)cc1	-10%	17%	?	?	71µM*
CCOc1ccc(NC(=O)CCCNC(=O)Cn2cnc3sc(C)c(C)c3c2=O)cc1	2%	24%	3%	-18%	7%
O=C(CSc1n[nH]c(-c2ccccn2)n1)Nc1ccc(F)cc1	3%	32%	5.6µM*	4µM*	38%
C=C(CC[C@@H](C)[C@H]1CCC2[C@]1(C)CC[C@]13C[C@@]14CCC(OC(=O)/C=C/c1ccc(O)c(OC)c1)C(C)(C)[C@@H]4CC[C@@]23C)C(C)C (stereo partly specified)	16%	·	·	·	-42%[12.7 µM]
COC(=O)c1ccc2c(=O)n(CCCN3CCOCC3)c(=S)[nH]c2c1	-23%	21%	-34%	-3%	?
Cc1ccc(-c2c3c(nc4sc(C(N)=O)c(N)c24)CCC3)cc1	17%	37%	-21%	-4%[57.1 µM]	-10%
COc1ccc(S(=O)(=O)NCCc2nnc3ccc(SCC(=O)Nc4nc(C)cs4)nn23)cc1	2%	36%	1%	0%	18%[59 µM]
COc1cccc2cc(C(=O)C3=C(O)C(=O)N(Cc4ccco4)C3c3cccnc3)oc12 (stereo unspecified)	15%	10%	79µM*	-6%	?
CCOc1ccc(S(=O)(=O)N2CCN(C(=O)c3cc([N+](=O)[O-])ccc3N3CCOCC3)CC2)cc1	12%	13%	-16%	3%	3.2µM*
O=C(CSc1n[nH]c(-c2ccccc2)n1)Nc1ccccc1O	22%	7%	-19%	-20%	50µM*
SMILES	GLS inhibitor	HP1b binding inh	JMJD2A Tudor inh	BAZ2B inh	G9a block
CCCc1c(O)nc(SCCN(CC)CC)n(C(=O)c2ccccc2)c1=O	10%	20%	-30%	-32%	79µM*
CCOc1cc(/C=N/O)ccc1OS(=O)(=O)c1ccc(C)cc1	4%	16%	-9%	1%	-23%
Nc1nc(NCc2ccc(Cl)cc2)nc(NCCO)c1[N+](=O)[O-]	0%	0%	-12%	-3%	-9%
COc1ccccc1CNC(=O)C/C(C)=N/NC(=O)COc1ccc(C)cc1Br	14%	27%	1%	0%	27%
O=C(COc1ccccc1)NC(NC(=S)Nc1ccccc1C(=O)O)C(Cl)(Cl)Cl (stereo unspecified)	-5%	?	32µM*	-8%	?
CCn1c(CCNC(=O)c2ccc(Cl)cc2)n[nH]c1=S	4%	21%	10µM*	5%	?
COc1ccc(-c2cc(C(C)=O)c(C)n2CCC(=O)Nc2ccc(C)c(Cl)c2)cc1	2%	24%	-4%	0%	-10%[59 µM]
CCOc1ccc(C(=O)N/N=C/c2ccccc2[N+](=O)[O-])cc1	0%	33%	-8%	-4%	15%
Cc1cccc(NC(=O)CSc2nc3n[nH]c(C)c3c(=N)n2-c2cccc(Cl)c2)c1	4%	37%	-6%	4%	3%[59 µM]
COCCCN=Cc1c(C)[nH]n(-c2ccc(Br)cc2Br)c1=O	-2%	-5%	-16%	·	50µM*
COc1ccccc1Nc1nc(-c2sc(NC(=O)C(C)(C)C)nc2C)cs1	10%	-29%	63µM*	?	?
CC(=O)NCc1ccc(S(=O)(=O)N/N=C/c2ccccc2)cc1	-9%	49%	2%	-19%	3.2µM*
COc1ccc(OC)c(CCNC(=O)c2cc3c(s2)-c2c(C)cccc2OC3)c1	7%	68%	19%	9%	20%[59 µM]
CN(C)c1ccc(CNS(=O)(=O)c2csc(C(N)=O)c2)cc1	?	15%	-17%	-11%	50µM*
Cc1cc(C(C)C)n2c(nc3ccccc32)c1C#N	·	·	·	1%	33%
CCn1cc(C(=O)NCCc2ccc(Cl)cc2)c(=O)c2cc(S(=O)(=O)N3CCOCC3)ccc21	-13%	8%	-24%	·	4%[59 µM]
Cc1ccc(C)c(-c2nnc(NC(=O)CCS(=O)(=O)c3ccc(F)cc3)o2)c1	4%	28%	-14%	-12%	-5%
COc1ccc(N2CCN(C(CNC(=O)c3c(F)cccc3F)c3ccc4c(c3)OCO4)CC2)cc1 (stereo unspecified)	59%	-11%[57 µM]	50µM*	?	10µM*
COc1ccc(CN2CCN(S(=O)(=O)c3ccc(F)cc3)CC2)cc1OC	-1%	?	3.2µM*	32µM*	10µM*
Cc1ccc(NC(=O)C2(C)Cc3ccccc3C(=O)O2)c(C)c1 (stereo unspecified)	5%	31%	4%	-2%	7%[59 µM]
CCOC(=O)c1sc(N2C(=O)C(O)=C(C(=O)c3ccc(C)o3)C2c2cccc([N+](=O)[O-])c2)nc1C (stereo unspecified)	-1%	6%	?	?	45µM*
O=C1C(O)=CC(=C(c2ccccc2)c2ccccc2)c2ccccc21	5%	13µM*	14µM*	·	·
COc1cccc(/C=N/Nc2nc3ccccc3[nH]2)c1OC	?	23%	-23%	-36%	·
CCn1nc(-c2ccc(C)cc2)nc2c(=O)n(C)c(=O)nc1-2	·	25%[57 µM]	-6%[57.1 µM]	·	·
Cc1nc(COC(=O)c2cc(O)c3ccccc3c2O)cs1	20%	?	-8%[11.4 µM]	·	3.2µM*
